The subject of assay [1] is XIP peptide (Xip251-270) binding. The assay can be described thus: XIP fragment 251-270 binding compounds – biochemical, small-molecule microarray, fluorescence 635/667 nm, 0.1 µg/mL protein, primary screen (AID 1182). The conditions noted are these: fluorescent protein binding, 635 nm, higher = more signal, called active from +8 up or from −8 down.
Assay [2] has as its system XIP peptide (Xip251-270). The assay can be described thus: compounds binding XIP fragment 251-270 – biochemical, small-molecule microarray, fluorescence 635/667 nm, 0.5 µg/mL protein, primary screen (AID 1183). The conditions noted are these: fluorescence 635 nm, higher = more signal.
Assay [3] can be described thus: blood-stage malaria parasite viability loss – strain 3D7, DAPI fluorescence, 100 nL, primary screen (AID 1184).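 Note: parasites grown inside human red blood cells in medium with human serum.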 The conditions noted are these: P. falciparum 3D7 growth, 3 d, higher = more signal.
For assay [4], the target named is Homeobox protein Hox-A13 (Mus musculus) (UniProt Q62424). The assay can be described thus: disruptors of Hoxa13 oligonucleotide interaction – biochemical, fluorescence polarization, labeled oligonucleotide, primary screen (AID 1185). The conditions noted are these: Hoxa13:DNA binding, 15 min, higher = more signal, called active from +8 up or from −8 down.

Calls of active or inactive are those of the source.

Homeobox protein Hox-A13 (Mus musculus), sequence (Q62424 whole entry, looked up): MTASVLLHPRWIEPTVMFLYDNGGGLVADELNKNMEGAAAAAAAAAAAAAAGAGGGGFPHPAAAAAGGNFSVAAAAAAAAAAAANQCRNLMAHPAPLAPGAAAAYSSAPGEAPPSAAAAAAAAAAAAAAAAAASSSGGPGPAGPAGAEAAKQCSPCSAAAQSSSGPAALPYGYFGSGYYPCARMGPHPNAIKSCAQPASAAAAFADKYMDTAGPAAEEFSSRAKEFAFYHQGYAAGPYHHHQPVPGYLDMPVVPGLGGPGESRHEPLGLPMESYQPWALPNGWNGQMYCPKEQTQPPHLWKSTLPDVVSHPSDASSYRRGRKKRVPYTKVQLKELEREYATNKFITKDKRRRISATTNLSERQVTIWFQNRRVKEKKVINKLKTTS

On to `CC=CC1=C(CO)C(=O)[C@@H]2O[C@@H]2C1=O`, for which the results for the composite z-score in assay [1] and in assay [2] were 3.73 (inactive) and 0.736, respectively. Further, the z-score in assay [3] is 0.908; in assay [4], -3.53 (inactive).

With `C[C@H]1Cc2c(COc3ccccc3)nc3c(c2CO1)CN(CCOc1ccccc1)CC3`, the composite z-score was -0.279 (inactive) in assay [1] and 0.692 in assay [2]. The z-score in assay [3] was 0.668; in assay [4], -5.49 (inactive).

For the compound `CC(C)(C)N1C(=O)[C@H]2[C@H]3[C@H](O)[C@H](O)CC(=O)[C@H]3CC[C@H]2C1=O`, the composite z-score in assay [1] was 0.596 (inactive); in assay [2], 0.556. Further, the z-score was -1.08 in assay [3] and 0.117 (inactive) in assay [4].

Regarding `C#CCCCON=C1C[C@@H](O)[C@@H](O)[C@@H]2[C@@H]3C(=O)N(Cc4ccccc4)C(=O)[C@@H]3CC[C@@H]12`, the values for the composite z-score in assay [1] and in assay [2] were -0.186 (inactive) and -0.148, respectively. Besides, the z-score was 0.542 in assay [3] and -0.417 (inactive) in assay [4].

With `CC(C)=NOC[C@@H](C)[C@H](OCc1ccccc1)C(C)C`, the composite z-score is -0.0088 (inactive) in assay [1] and 0.177 in assay [2]. Further, the results for the z-score in assay [3] and in assay [4] were -0.89 and 1.47 (inactive), respectively.

Take `COc1ccc(O[C@H]2C=C[C@@H](c3ccccc3)O[C@@H]2CON=C(C)CCC(=O)OC[C@H]2O[C@H](c3ccccc3)C=C[C@@H]2Oc2ccc(OC)cc2)cc1`: the composite z-score in assay [1] was 0.392 (inactive); in assay [2] it was -0.0127. For the same compound, the z-score was -1.61 in assay [3] and -0.19 (inactive) in assay [4].

Consider `CCOC(=O)[C@H](Cc1ccccc1)NC(=O)CCC1CC(OC(=O)NCc2ccc3c(c2)OCO3)CC2(CCCC(COC(=O)NCCC(C)C)O2)O1` (stereo not given in full), for which the composite z-score was 0.644 (inactive) in assay [1] and 0.18 in assay [2]. In addition, the values for the z-score in assay [3] and in assay [4] were -1.2 and -6.91 (inactive), respectively.

Regarding `COC(=O)[C@@H]1CC[C@H](C)[C@@H](c2ccc(C)cc2)N1C(=O)c1ccc(C=NO[C@H](C)c2cn([C@@H]3COC[C@H]3O)nn2)cc1`, the composite z-score in assay [1] was 0.604 (inactive); in assay [2] it was 0.78. Besides, the z-score was -0.214 in assay [3] and -6.19 (inactive) in assay [4].

`COC(=O)CC=C[C@@H](C)[C@@H](C=NO[C@@H]1O[C@H](COC(C)=O)[C@@H](OC(C)=O)[C@H](OC(C)=O)[C@H]1OC(C)=O)NS(=O)(=O)c1ccc(C)cc1`: the composite z-score was -0.0076 (inactive) in assay [1] and 0.203 in assay [2]. Also, the z-score was -0.0818 in assay [3] and -5.17 (inactive) in assay [4].

`CCc1cc2c(nc1CC)CCN(CCC(C)=NO[C@H](C)c1cn([C@H](CO)Cc3ccccc3)nn1)C2`: the composite z-score is 0.076 (inactive) in assay [1] and 0.284 in assay [2]. Besides, the results for the z-score in assay [3] and in assay [4] were -1.91 and -5.78 (inactive), respectively.

As for `COC(=O)CC=C[C@@H](C)[C@@H](C=NOC(C)CN1CCCc2nc(C)c(C)cc21)OC` (stereo not given in full), the composite z-score in assay [1] was 0.327 (inactive); in assay [2] it was 0.274. Further, the z-score in assay [3] is 0.004; in assay [4], -1.24 (inactive).

For the compound `O=C1[C@H]2[C@H]3[C@H](O)[C@H](O)CC(=NOC[C@@H](O)COCc4ccco4)[C@H]3CC[C@H]2C(=O)N1c1ccc(F)cc1F`, the composite z-score in assay [1] was -0.774 (inactive); in assay [2], 0.415. For the same compound, the z-score in assay [3] is -0.644; in assay [4] it was 0.794 (inactive).

Regarding `CCOC(=O)[C@H](CC(C)C)NC(=O)CCC1CC(OC(=O)NCc2ccc3c(c2)OCO3)CC2(CCCC(COC(=O)NCCCN3CCCC3=O)O2)O1` (stereo not given in full), the values for the composite z-score in assay [1] and in assay [2] were -0.228 (inactive) and 0.6, respectively. For the same compound, the z-score in assay [3] is -1.61; in assay [4], -5.69 (inactive).

With `COC(=O)CC=C[C@@H](C)[C@@H](C=NO[C@@H](C)c1cn([C@H](CO)Cc2ccccc2)nn1)OC`, the composite z-score in assay [1] was -0.179 (inactive); in assay [2] it was 0.0522. For the same compound, the z-score was 0.141 in assay [3] and -0.41 (inactive) in assay [4].

Regarding `CO[C@H]1COC(=O)CC=C[C@@H](C)[C@H](OC)COC(=O)CCC[C@@H]1C`, the values for the composite z-score in assay [1] and in assay [2] were -0.283 (inactive) and -0.15, respectively. Also, the z-score in assay [3] was 0.0095; in assay [4], -0.51 (inactive).

Turning to `CCCNC(=O)OC[C@H]1O[C@H](CCON=C(C)CCC(=O)OC[C@H]2O[C@H](c3ccccc3)C=C[C@@H]2Oc2ccc(OC)cc2)C=C[C@@H]1Oc1ccc(OC)cc1`, the composite z-score was 0.146 (inactive) in assay [1] and -0.138 in assay [2]. The z-score in assay [3] is -0.935; in assay [4], -2.1 (inactive).

Consider `COc1ccc(O[C@H]2C=C[C@@H](c3ccccc3)O[C@@H]2COC(=O)CCC(C)=NO[C@@H]2O[C@H](COC(C)=O)[C@@H](OC(C)=O)[C@H](OC(C)=O)[C@H]2OC(C)=O)cc1`, for which the values for the composite z-score in assay [1] and in assay [2] were 0.427 (inactive) and 0.495, respectively. For the same compound, the z-score in assay [3] was -0.0102; in assay [4] it was -4.34 (inactive).

As to `Cc1ccc(S(=O)(=O)N[C@H]2COC(=O)CC=C[C@@H](C)COC(=O)CC=C[C@@H]2C)cc1`, the results for the composite z-score in assay [1] and in assay [2] were 0.172 (inactive) and 0.921, respectively. The z-score is 0.641 in assay [3] and -1.06 (inactive) in assay [4].

For the compound `COCCNC(=O)OCC1CCCC2(CC(OC(=O)NCc3ccc4c(c3)OCO4)CC(CCC(=O)N[C@@H](C)C(=O)OC)O2)O1` (stereo not given in full), the composite z-score is 0.412 (inactive) in assay [1] and 0.623 in assay [2]. Also, the values for the z-score in assay [3] and in assay [4] were -2 and -6.4 (inactive), respectively.

On to `O=C1[C@H]2[C@H]3[C@H](O)[C@H](O)CC(=NOCc4ccccc4)[C@@H]3CC[C@H]2C(=O)N1c1ccc(F)cc1F`, for which the composite z-score is -0.228 (inactive) in assay [1] and 0.0159 in assay [2]. For the same compound, the z-score in assay [3] was -0.545; in assay [4], 0.941 (inactive).

Values taken from PubChem BioAssay.
